Laboratory results published in publication PMC7862700, “An all-to-all approach to the identification of sequence-specific readers for epigenetic DNA modifications on cytosine”.

Key:
Assay in all cases: DAPPL (digital affinity profiling via proximity ligation, sequencing); 10 mM Tris-HCl pH 7.5, 50 mM NaCl, 1 mM DTT, 4% glycerol, room temperature, 30 min; GST-TFs on glutathione beads, 16-mer random dsDNA library, 0.1% formaldehyde crosslink after washing; high values mean tight binding
FLI1 = target: T1, FLI1 (Homo sapiens, UniProt Q01543 1-452); details: protein: recombinant; tags: N-terminal GST; dsDNA, one strand shown
T1 sequence: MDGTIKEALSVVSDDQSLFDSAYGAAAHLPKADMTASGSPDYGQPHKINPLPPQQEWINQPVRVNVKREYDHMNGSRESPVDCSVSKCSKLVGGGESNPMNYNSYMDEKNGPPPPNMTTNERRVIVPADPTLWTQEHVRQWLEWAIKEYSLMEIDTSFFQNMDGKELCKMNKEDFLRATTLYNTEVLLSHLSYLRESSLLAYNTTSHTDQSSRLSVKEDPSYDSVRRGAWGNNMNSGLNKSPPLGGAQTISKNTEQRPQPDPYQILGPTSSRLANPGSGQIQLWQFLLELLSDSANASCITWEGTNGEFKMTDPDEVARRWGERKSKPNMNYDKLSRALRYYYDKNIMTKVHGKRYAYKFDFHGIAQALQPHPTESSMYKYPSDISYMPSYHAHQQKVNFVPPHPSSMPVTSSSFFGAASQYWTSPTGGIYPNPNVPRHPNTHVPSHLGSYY
Summary of the method: (§1)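 Pools of DNA-barcoded human transcription factors, expressed in yeast as GST fusions on glutathione beads and combined with a tag-only sample, were incubated with 200 nmole of a 16-mer random double-stranded DNA library. Incubation took 30 min at room temperature in Tris/NaCl/DTT/glycerol buffer and was followed by washing, 0.1% formaldehyde crosslinking, proximity ligation (BsaI/T4 ligase, 1 h, 37 °C), PCR amplification and sequencing on an Illumina NextSeq500. Binding signal is the ratio of a hexamer's read frequency for a factor to its frequency for the tag-only sample.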

ELK1 = target: T2, ELK1 (Homo sapiens, UniProt P19419 1-428); details: protein: recombinant; tags: N-terminal GST; dsDNA, one strand shown
T2 sequence: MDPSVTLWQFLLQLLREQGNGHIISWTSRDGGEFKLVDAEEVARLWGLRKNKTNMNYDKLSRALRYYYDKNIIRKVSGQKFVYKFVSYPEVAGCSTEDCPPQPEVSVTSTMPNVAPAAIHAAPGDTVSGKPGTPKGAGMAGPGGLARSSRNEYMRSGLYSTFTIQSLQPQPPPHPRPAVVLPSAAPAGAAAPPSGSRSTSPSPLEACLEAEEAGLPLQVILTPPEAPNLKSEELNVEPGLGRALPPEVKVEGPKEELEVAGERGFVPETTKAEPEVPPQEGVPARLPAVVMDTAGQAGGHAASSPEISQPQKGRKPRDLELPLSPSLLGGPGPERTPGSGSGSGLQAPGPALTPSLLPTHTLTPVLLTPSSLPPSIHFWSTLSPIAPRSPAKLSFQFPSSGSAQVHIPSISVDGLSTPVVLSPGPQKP
Summary of the method: as §1

GABPA = target: T3, GABPA (Homo sapiens, UniProt Q06546 1-454); details: protein: recombinant; tags: N-terminal GST; dsDNA, one strand shown
T3 sequence: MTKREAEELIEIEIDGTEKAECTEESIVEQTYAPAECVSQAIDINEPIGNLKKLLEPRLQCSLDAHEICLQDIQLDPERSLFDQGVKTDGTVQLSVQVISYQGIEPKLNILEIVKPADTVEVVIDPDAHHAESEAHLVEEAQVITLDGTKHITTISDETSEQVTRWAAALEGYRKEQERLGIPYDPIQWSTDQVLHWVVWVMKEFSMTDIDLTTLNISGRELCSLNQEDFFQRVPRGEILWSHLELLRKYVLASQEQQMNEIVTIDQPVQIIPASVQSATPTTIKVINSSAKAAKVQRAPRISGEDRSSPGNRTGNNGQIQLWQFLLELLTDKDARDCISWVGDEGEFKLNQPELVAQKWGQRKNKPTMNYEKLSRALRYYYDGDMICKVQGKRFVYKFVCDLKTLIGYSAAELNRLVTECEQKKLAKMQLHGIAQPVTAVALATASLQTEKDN
Summary of the method: as §1

ERG = target: T4, ERG (Homo sapiens, UniProt P11308 1-479); details: protein: recombinant; tags: N-terminal GST; dsDNA, one strand shown
T4 sequence: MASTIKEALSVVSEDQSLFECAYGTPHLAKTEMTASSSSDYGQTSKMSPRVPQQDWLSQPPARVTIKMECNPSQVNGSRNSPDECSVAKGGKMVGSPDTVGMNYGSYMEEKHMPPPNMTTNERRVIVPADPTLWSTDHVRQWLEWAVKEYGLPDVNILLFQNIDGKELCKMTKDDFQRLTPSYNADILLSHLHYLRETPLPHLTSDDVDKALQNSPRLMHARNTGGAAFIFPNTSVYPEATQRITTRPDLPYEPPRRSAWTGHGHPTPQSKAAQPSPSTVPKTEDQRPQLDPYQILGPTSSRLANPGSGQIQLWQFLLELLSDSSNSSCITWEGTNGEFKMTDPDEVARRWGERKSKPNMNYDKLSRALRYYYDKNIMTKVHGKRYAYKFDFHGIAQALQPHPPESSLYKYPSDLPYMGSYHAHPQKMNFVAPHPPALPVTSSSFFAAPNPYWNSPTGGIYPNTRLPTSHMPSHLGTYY
Summary of the method: as §1

ELF1 = ELF1 (Homo sapiens, UniProt P32519 1-619); details: protein: recombinant; tags: N-terminal GST; dsDNA, one strand shown
Chain of ELF1 (P32519 whole entry): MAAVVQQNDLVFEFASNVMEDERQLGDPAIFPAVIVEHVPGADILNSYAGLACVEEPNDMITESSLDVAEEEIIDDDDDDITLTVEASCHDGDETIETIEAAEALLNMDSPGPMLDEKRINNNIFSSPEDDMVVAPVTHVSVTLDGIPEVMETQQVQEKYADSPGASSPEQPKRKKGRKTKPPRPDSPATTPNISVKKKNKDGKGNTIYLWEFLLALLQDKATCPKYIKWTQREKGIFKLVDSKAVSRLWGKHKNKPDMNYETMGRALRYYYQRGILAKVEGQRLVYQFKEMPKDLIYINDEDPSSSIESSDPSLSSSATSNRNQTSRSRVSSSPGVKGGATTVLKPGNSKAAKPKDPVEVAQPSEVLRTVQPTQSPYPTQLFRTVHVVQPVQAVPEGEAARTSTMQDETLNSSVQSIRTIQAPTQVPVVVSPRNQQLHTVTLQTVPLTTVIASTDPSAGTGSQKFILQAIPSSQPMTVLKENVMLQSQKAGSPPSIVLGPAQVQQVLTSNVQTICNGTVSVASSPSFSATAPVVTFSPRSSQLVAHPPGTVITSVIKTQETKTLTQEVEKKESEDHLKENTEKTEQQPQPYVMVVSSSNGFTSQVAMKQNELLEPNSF
Summary of the method: as §1

EHF = target: T5, EHF (Homo sapiens, UniProt Q9NZC4 1-300); details: protein: recombinant; tags: N-terminal GST; dsDNA, one strand shown
T5 sequence: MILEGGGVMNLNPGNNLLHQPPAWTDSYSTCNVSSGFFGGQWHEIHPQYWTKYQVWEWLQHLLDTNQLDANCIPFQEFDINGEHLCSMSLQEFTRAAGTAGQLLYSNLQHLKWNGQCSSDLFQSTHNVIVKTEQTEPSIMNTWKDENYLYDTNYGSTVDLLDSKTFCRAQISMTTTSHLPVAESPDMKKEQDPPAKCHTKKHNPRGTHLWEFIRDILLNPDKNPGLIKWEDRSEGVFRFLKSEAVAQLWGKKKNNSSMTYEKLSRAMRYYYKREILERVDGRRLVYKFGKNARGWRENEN
Summary of the method: as §1

SPI1 = SPI1 (Homo sapiens, UniProt P17947 1-270); details: protein: recombinant; tags: N-terminal GST; dsDNA, one strand shown
Summary of the method: as §1

SPIB = SPIB (Homo sapiens, UniProt Q01892 1-262); details: protein: recombinant; tags: N-terminal GST; dsDNA, one strand shown
Chain of SPIB (Q01892 whole entry): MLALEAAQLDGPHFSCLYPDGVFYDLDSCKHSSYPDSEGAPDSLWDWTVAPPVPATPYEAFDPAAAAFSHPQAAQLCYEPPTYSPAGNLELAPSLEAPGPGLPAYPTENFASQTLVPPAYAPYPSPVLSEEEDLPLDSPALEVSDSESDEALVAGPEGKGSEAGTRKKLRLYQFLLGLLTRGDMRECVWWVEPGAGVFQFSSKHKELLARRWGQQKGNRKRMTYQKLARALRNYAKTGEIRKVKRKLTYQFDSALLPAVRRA
Summary of the method: as §1

ELK3 = target: T6, ELK3 (Homo sapiens, UniProt P41970 1-407); details: protein: recombinant; tags: N-terminal GST; dsDNA, one strand shown
T6 sequence: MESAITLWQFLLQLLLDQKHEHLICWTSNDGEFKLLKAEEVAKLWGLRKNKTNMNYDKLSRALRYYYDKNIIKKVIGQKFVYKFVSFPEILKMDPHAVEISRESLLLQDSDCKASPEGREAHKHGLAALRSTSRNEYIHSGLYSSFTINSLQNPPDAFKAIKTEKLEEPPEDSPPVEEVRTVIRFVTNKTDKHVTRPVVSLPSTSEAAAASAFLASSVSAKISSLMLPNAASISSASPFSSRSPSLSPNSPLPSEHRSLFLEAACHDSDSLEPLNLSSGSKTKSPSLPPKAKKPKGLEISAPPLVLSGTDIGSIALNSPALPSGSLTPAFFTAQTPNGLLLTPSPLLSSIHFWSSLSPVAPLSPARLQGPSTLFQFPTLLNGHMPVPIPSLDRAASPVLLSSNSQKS
Summary of the method: as §1

FEV = target: T7, FEV (Homo sapiens, UniProt Q99581 1-238); details: protein: recombinant; tags: N-terminal GST; dsDNA, one strand shown
T7 sequence: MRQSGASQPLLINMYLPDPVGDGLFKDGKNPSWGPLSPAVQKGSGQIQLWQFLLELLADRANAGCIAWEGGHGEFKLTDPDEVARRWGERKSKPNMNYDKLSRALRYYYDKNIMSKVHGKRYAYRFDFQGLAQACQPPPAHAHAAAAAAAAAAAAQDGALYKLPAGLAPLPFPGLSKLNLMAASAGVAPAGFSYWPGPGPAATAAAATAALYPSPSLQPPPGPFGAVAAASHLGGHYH
Summary of the method: as §1

ETV5 = ETV5 (Homo sapiens, UniProt P41161 1-510); details: protein: recombinant; tags: N-terminal GST; dsDNA, one strand shown
Chain of ETV5 (P41161 whole entry): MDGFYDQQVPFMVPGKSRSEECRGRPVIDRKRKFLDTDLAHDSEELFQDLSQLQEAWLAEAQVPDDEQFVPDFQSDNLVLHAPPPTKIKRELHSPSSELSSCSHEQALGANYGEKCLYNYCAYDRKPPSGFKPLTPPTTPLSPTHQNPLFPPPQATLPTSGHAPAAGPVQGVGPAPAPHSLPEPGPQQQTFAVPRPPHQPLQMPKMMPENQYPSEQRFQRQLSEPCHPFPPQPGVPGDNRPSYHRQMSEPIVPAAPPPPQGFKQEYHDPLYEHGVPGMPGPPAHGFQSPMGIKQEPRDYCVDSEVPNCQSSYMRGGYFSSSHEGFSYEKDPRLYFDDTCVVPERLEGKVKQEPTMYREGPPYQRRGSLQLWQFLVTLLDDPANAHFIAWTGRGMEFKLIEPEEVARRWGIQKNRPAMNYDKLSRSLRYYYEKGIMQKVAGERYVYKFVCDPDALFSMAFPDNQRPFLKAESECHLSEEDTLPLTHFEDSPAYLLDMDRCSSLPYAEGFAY
Summary of the method: as §1

HSF1 = HSF1 (Homo sapiens, UniProt Q00613 1-529); details: protein: recombinant; tags: N-terminal GST; chain copies: 3; dsDNA, one strand shown
Chain of HSF1 (Q00613 whole entry): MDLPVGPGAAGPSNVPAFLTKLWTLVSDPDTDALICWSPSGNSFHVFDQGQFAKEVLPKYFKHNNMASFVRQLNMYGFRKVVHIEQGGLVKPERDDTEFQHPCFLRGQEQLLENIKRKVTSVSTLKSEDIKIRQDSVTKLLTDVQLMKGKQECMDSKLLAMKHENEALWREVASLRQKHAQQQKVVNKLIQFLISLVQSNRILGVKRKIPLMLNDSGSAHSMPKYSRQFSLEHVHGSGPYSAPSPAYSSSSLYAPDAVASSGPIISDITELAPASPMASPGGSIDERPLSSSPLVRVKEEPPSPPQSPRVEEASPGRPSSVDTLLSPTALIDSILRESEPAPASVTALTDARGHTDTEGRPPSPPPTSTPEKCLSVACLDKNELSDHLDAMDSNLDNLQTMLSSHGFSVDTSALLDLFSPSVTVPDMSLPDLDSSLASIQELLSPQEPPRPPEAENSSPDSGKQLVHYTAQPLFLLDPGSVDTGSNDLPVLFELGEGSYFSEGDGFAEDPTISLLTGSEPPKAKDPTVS
Summary of the method: as §1

SPIC = target: T8, SPIC (Homo sapiens, UniProt Q8N5J4 1-248); details: protein: recombinant; tags: N-terminal GST; dsDNA, one strand shown
T8 sequence: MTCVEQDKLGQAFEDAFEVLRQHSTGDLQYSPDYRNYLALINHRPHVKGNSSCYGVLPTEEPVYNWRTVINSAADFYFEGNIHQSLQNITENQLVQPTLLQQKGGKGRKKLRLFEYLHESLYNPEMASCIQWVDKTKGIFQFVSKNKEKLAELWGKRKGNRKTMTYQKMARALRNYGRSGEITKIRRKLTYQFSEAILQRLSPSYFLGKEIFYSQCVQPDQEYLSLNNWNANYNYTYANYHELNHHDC
Summary of the method: as §1

ELF4 = ELF4 (Homo sapiens, UniProt Q99607 1-663); details: protein: recombinant; tags: N-terminal GST; dsDNA, one strand shown
Chain of ELF4 (Q99607 whole entry): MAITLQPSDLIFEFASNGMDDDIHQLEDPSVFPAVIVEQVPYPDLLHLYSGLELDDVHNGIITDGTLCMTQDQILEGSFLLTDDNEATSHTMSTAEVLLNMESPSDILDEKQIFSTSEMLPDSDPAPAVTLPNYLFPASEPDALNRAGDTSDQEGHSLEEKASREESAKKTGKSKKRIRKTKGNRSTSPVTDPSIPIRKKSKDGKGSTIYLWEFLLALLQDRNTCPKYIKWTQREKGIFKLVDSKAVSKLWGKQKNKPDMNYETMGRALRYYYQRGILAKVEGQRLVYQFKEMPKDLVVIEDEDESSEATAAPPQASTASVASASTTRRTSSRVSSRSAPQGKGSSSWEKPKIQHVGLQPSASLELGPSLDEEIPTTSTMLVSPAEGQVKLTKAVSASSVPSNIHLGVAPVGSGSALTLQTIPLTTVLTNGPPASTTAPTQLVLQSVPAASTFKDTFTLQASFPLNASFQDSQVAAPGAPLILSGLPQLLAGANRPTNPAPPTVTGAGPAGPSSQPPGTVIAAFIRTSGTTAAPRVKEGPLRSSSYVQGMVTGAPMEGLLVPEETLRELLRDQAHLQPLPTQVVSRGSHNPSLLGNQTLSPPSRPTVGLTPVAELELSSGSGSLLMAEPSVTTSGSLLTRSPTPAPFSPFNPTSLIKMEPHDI
Summary of the method: as §1

ELK4 = target: T9, ELK4 (Homo sapiens, UniProt P28324-2 1-405); details: protein: recombinant; tags: N-terminal GST; dsDNA, one strand shown
T9 sequence: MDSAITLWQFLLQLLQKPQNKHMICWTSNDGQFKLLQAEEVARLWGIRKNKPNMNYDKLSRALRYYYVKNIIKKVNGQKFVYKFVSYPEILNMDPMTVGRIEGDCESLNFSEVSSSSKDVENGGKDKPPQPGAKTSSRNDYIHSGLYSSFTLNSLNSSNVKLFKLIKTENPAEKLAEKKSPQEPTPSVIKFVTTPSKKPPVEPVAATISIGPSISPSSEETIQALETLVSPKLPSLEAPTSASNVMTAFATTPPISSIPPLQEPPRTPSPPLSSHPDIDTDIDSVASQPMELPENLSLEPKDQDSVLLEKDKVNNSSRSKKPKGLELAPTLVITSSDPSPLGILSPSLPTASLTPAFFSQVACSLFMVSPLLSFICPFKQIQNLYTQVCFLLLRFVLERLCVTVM
Summary of the method: as §1

ETV2 = target: T10, ETV2 (Homo sapiens, UniProt O00321 1-342); details: protein: recombinant; tags: N-terminal GST; dsDNA, one strand shown
T10 sequence: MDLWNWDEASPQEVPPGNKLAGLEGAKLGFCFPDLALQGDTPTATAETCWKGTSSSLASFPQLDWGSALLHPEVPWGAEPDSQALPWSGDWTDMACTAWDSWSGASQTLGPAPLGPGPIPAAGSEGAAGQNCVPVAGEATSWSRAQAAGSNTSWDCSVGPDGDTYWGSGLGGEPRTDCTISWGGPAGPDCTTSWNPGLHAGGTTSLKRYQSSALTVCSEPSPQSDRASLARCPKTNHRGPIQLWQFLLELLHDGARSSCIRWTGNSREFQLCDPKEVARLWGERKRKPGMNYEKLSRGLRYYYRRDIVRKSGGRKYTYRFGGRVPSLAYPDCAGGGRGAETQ
Summary of the method: as §1

ELF3 = target: T11, ELF3 (Homo sapiens, UniProt P78545 1-371); details: protein: recombinant; tags: N-terminal GST; dsDNA, one strand shown
T11 sequence: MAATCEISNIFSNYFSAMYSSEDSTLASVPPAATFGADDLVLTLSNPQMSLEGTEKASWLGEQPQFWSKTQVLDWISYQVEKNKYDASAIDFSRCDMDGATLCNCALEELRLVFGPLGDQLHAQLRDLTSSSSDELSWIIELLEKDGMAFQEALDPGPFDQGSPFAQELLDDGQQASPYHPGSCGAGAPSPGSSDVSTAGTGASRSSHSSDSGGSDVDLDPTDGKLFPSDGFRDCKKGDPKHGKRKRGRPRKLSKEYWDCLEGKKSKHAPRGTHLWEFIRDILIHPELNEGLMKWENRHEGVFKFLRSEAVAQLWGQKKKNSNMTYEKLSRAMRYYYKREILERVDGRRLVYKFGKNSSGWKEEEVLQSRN
Summary of the method: as §1

CRX = CRX (Homo sapiens, UniProt O43186 1-299); details: protein: recombinant; tags: N-terminal GST; dsDNA, one strand shown
Chain of CRX (O43186 whole entry): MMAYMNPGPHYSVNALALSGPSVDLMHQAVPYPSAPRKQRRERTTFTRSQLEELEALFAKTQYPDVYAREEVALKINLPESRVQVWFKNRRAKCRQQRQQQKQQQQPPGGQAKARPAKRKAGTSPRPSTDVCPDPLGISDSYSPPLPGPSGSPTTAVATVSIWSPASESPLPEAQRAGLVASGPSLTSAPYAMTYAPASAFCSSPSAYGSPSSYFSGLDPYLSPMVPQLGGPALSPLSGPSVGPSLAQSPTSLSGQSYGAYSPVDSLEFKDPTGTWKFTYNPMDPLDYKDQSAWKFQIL
Summary of the method: as §1

ETV1 = ETV1 (Homo sapiens, UniProt P50549 1-477); details: protein: recombinant; tags: N-terminal GST; dsDNA, one strand shown
Chain of ETV1 (P50549 whole entry): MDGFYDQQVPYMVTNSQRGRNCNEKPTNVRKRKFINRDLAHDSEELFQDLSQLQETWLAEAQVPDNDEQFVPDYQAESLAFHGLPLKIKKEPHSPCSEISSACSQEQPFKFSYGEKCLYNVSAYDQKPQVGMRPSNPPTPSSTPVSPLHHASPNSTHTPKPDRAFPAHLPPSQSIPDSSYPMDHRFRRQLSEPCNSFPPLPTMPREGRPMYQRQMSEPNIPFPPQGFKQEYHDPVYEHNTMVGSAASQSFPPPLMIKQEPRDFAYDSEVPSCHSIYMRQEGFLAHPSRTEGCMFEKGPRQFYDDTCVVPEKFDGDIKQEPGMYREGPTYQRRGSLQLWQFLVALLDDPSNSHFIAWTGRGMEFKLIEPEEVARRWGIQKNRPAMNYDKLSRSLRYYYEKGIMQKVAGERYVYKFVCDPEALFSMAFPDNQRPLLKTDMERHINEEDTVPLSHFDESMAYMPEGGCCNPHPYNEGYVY
Summary of the method: as §1

With TACTTC the binding signal (FLI1) was 3.38 fold enrichment (6-mer frequency, TF over GST control), the binding signal (ELK1) was 3.79 fold enrichment (6-mer frequency, TF over GST control) and the binding signal (GABPA) was 3.25 fold enrichment (6-mer frequency, TF over GST control). The binding signal (ERG) was 3.88 fold enrichment (6-mer frequency, TF over GST control), the binding signal (ELF1) was 3.54 fold enrichment (6-mer frequency, TF over GST control) and the binding signal (EHF) was 3.7 fold enrichment (6-mer frequency, TF over GST control). For the same sequence, the binding signal (SPI1) was 4.12 fold enrichment (6-mer frequency, TF over GST control), the binding signal (SPIB) was 3.33 fold enrichment (6-mer frequency, TF over GST control) and the binding signal (ELK3) was 4.29 fold enrichment (6-mer frequency, TF over GST control). For the same sequence, the binding signal (FEV) was 4.27 fold enrichment (6-mer frequency, TF over GST control), the binding signal (ETV5) was 3.65 fold enrichment (6-mer frequency, TF over GST control) and the binding signal (HSF1) was 1.43 fold enrichment (6-mer frequency, TF over GST control). For the same sequence, the binding signal (SPIC) was 3.27 fold enrichment (6-mer frequency, TF over GST control), the binding signal (ELF4) was 3.17 fold enrichment (6-mer frequency, TF over GST control) and the binding signal (ELK4) was 3.03 fold enrichment (6-mer frequency, TF over GST control). The binding signal (ETV2) was 3.6 fold enrichment (6-mer frequency, TF over GST control), the binding signal (ELF3) was 3.4 fold enrichment (6-mer frequency, TF over GST control) and the binding signal (CRX) was 1.48 fold enrichment (6-mer frequency, TF over GST control). For the same sequence, the binding signal (ETV1) was 3.6 fold enrichment (6-mer frequency, TF over GST control).
